{"source": "PubChem BioAssay (EPA / NIEHS)", "note": "Calls of active or inactive are those of the source. The calls were made as follows: active = hit-call score of the fitted dose curve at least 0.9, where 1 is the maximum; inactive = score below 0.9.", "data": [{"assay": "ATG_EGR_CIS: Attagene CIS-FACTORIAL HepG2 Assay for human Early Growth Response 1 (EGR1) (AID 2282938)", "details": "HepG2 Attagene CIS-FACTORIAL EGR reporter mRNA; actives raise or lower the signal", "protocol": "ATG_CIS is a cell-based, multiplexed-readout assay that uses HepG2, a human liver cell line, with measurements taken at 24 hours after chemical dosing in a 24-well plate.ATG_EGR_CIS is one of 52 assay component(s) measured or calculated from the ATG_CIS assay. It is designed to make measurements of mRNA induction, a form of inducible reporter, as detected with fluorescence intensity signals by Reverse transcription polymerase chain reaction (RT-PCR) and Capillary electrophoresis technology.Data from the assay component ATG_EGR_CIS was analyzed into 1 assay endpoint. This assay endpoint, ATG_EGR_CIS, was analyzed with bidirectional fitting relative to DMSO as the negative control and baseline of activity. Using a type of inducible reporter, measures of mRNA for gain or loss-of-signal activity can be used to understand the reporter gene at the transcription factor-level as they relate to the gene EGR1. Furthermore, this assay endpoint can be referred to as a primary readout, because this assay has produced multiple assay endpoints where this one serves a reporter gene function. To generalize the intended target to other relatable targets, this assay endpoint is annotated to the dna binding intended target family, where the subfamily is zinc finger.\nHuman liver HepG2 cells are transiently transfected with multiple reporter transcription units (MRTUs) in 6-well plates using FuGene 6 reagent (Roche; 3 ml FuGene/1 mg DNA). The MRTU constructs are regulated by a cis-regulating element (promoter). […] A major difference between the CIS and TRANS system is that in CIS activities of endogenous TFs are measured, whereas the TRANS assay evaluates changes in activities of exogenous, chimeric NR-Gal4 proteins. […] At the end of 24 hour incubation, total RNA was isolated using TriZol reagent (Invitrogen). The isolated RNA is then reverse-transcribed using oligo(dT) primer and Mo-MLV reverse transcriptase (Invitrogen) with DNAse I (Ambion) treatment for 30 min. The one-tenth of the produced cDNA was amplified by PCR using Taq DNA polymerase (Invitrogen) and two reporter sequence-specific primers. The PCR products were fluorescently labeled by primer extension with 6-arboxyfluorescein (6-FAM) 5'-labeled reporter sequence-specific primer (2 min at 95 C, 20 s at 68 C and 10 min at 72 C) and these products were digested with 5U of HpaI (New England Biolabs) for 2h at 37 C. The fragments were purified using Qiaquick PCR columns (Qiagen), analyzed on an ABI 3130xL genetic analyzer (Applied Biosystems) with peak positions identified by using a set of X-rhodamine (ROX)-labeled MapMarker1000 molecular weight standards (BioVentures). The raw capillary electrophoresis data was processed using Attagraph software (Attagene).", "values": [{"smiles": "CCCCCCCC(=O)OCC(O)CO", "note": "(stereo not given)", "outcome": "inactive"}, {"smiles": "Cc1ccc(S(N)(=O)=O)cc1", "outcome": "inactive"}, {"smiles": "CN(C)CCOC(C)(c1ccccc1)c1ccccn1", "note": "(stereo not given)", "outcome": "inactive"}, {"smiles": "COC(=O)c1ccc(C)cc1C1=NC(C)(C(C)C)C(=O)N1", "note": "(stereo not given) (tested in a mixture with another compound)", "outcome": "inactive"}, {"smiles": "C#CC(C)(O)CC(C)C", "note": "(stereo not given)", "outcome": "inactive"}, {"smiles": "CCCCCCCCc1ccc(S(=O)(=O)O)cc1", "outcome": "inactive"}, {"smiles": "CCCCCCCCCCCC(=O)OCC(O)CO", "note": "(stereo not given)", "outcome": "inactive"}, {"smiles": "CC(C)CCCCCCc1ccc(OCCOCCO)cc1", "outcome": "inactive"}, {"smiles": "C=CC(=C)CCCC(C)(C)OC(C)=O", "outcome": "inactive"}, {"smiles": "CCc1cc(Cc2cc(CC)cc(C(C)(C)C)c2O)c(O)c(C(C)(C)C)c1", "AC50": "18.5 µM (active)"}, {"smiles": "CCC(C)=O", "outcome": "inactive"}, {"smiles": "CCCCCCCCC=CCCCCCCCC1=NCCN1CCO", "outcome": "inactive"}, {"smiles": "C=C(C)CNCC", "outcome": "inactive"}, {"smiles": "COc1ccc(OC)c(N=Nc2c(O)ccc3ccccc23)c1", "outcome": "inactive"}, {"smiles": "BrCc1cccc(Oc2ccccc2)c1", "outcome": "inactive"}, {"smiles": "O=P(O)(O)O", "outcome": "inactive"}, {"smiles": "Cc1ccc(OC(=O)c2ccccc2O)cc1", "outcome": "inactive"}, {"smiles": "CCOC(=O)CN", "outcome": "inactive"}, {"smiles": "CC1=C(Br)C(=O)C(Br)=C/C1=C(/c1ccccc1S(=O)(=O)O)c1cc(Br)c(O)c(Br)c1C", "outcome": "inactive"}, {"smiles": "CC1=CC[C@@]23C[C@@H]1C(C)(C)[C@@H]2CC[C@H]3C", "outcome": "inactive"}, {"smiles": "O=C1OC2(c3ccccc31)c1ccc(O)c(Br)c1Oc1c2ccc(O)c1Br", "outcome": "inactive"}, {"smiles": "CCC1(c2ccccc2)C(=O)NCNC1=O", "outcome": "inactive"}, {"smiles": "CC(C)Nc1nc(N)nc(Cl)n1", "outcome": "inactive"}, {"smiles": "CCCCCCC(CO)CCCC", "note": "(stereo not given)", "outcome": "inactive"}, {"smiles": "OC[C@H]1O[C@@H](Oc2ccc(O)cc2)[C@H](O)[C@@H](O)[C@@H]1O", "outcome": "inactive"}, {"smiles": "CC1(C)COCN1", "outcome": "inactive"}, {"smiles": "CCc1ccc(O)c(OC)c1", "outcome": "inactive"}, {"smiles": "c1ccc2cc(Nc3ccc(Nc4ccc5ccccc5c4)cc3)ccc2c1", "outcome": "inactive"}, {"smiles": "Nc1ccc2c(O)cc(S(=O)(=O)O)cc2c1", "outcome": "inactive"}, {"smiles": "CC(C)OCCO", "outcome": "inactive"}, {"smiles": "C=CCCCCCCCCCC", "outcome": "inactive"}, {"smiles": "CC(CN=Cc1ccccc1O)N=Cc1ccccc1O", "note": "(stereo not given)", "outcome": "inactive"}, {"smiles": "CC(C)CCOC(=O)c1ccccc1", "outcome": "inactive"}, {"smiles": "CCCC[P+](CCCC)(CCCC)CCCC", "outcome": "inactive"}, {"smiles": "CCCC(=O)C(CC)Sc1ccoc1C", "note": "(stereo not given)", "outcome": "inactive"}, {"smiles": "C[C@H]1C[C@@H](O)CC(C)(C)C1", "outcome": "inactive"}, {"smiles": "CCCC1O[C@@H]2C[C@H]3[C@@H]4CCC5=CC(=O)C=C[C@]5(C)[C@H]4[C@@H](O)C[C@]3(C)[C@]2(C(=O)CO)O1", "note": "(stereo not given in full)", "outcome": "inactive"}, {"smiles": "CCCCCC(=O)CC", "outcome": "inactive"}, {"smiles": "Cc1cc(S(=O)(=O)O)ccc1N=Nc1c(O)ccc2ccccc12", "outcome": "inactive"}, {"smiles": "CC(C)(C)OC(=O)c1ccc(O)cc1", "outcome": "inactive"}]}]}
